Laboratory results: PubChem BioAssay (NCI)
Compounds without any hit were thinned out: in the full panel of roughly 83,000, 20% have a hit.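 Interpretation: 100, growth as untreated; towards 0, rising growth inhibition; 0, no net growth; 0 to -100, cell death. Compounds scoring below 10 were considered active.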 A number with no mark means an inactive call. Calls of active or inactive are those of the source.

Tests used:
Test in all cases: NCI-60 one-dose screen, 48 h (100 = growth as untreated, 0 = no growth, -100 = all killed)
Conditions in all cases: 10 µM unless noted
SR leukemia = system: SR leukemia
RPMI-8226 leukemia = system: RPMI-8226 leukemia
OVCAR-8 ovarian = system: OVCAR-8 ovarian
OVCAR-5 ovarian = system: OVCAR-5 ovarian
OVCAR-4 ovarian = system: OVCAR-4 ovarian
SK-OV-3 ovarian = system: SK-OV-3 ovarian
IGROV1 ovarian = system: IGROV1 ovarian
OVCAR-3 ovarian = system: OVCAR-3 ovarian
HS 578T breast = system: HS 578T breast
NCI/ADR-RES ovarian = system: NCI/ADR-RES ovarian
T-47D breast = system: T-47D breast
BT-549 breast = system: BT-549 breast
MDA-MB-435 melanoma = system: MDA-MB-435 melanoma
SW-620 colon = system: SW-620 colon
MCF7 breast = system: MCF7 breast
HCT-116 colon = system: HCT-116 colon
HCC-2998 colon = system: HCC-2998 colon
KM12 colon = system: KM12 colon

| Structure (SMILES) | growth (SR leukemia) | growth (RPMI-8226 leukemia) | growth (OVCAR-8 ovarian) | growth (OVCAR-5 ovarian) | growth (OVCAR-4 ovarian) | growth (SK-OV-3 ovarian) | growth (IGROV1 ovarian) | growth (OVCAR-3 ovarian) | growth (HS 578T breast) | growth (NCI/ADR-RES ovarian) | growth (T-47D breast) | growth (BT-549 breast) | growth (MDA-MB-435 melanoma) | growth (SW-620 colon) | growth (MCF7 breast) | growth (HCT-116 colon) | growth (HCC-2998 colon) | growth (KM12 colon) |
| --- | --- | --- | --- | --- | --- | --- | --- | --- | --- | --- | --- | --- | --- | --- | --- | --- | --- | --- |
| COc1ccc(NC(=O)c2cc3ccccc3nc2Nc2cc(OC)c(OC)c(OC)c2)cc1 | 56.6% | 35.5% | 41.9% | 92.4% | 58.1% | 91.7% | 87% | 48% | 79% | 43.2% | 27.1% | 52.8% | 63.9% | 75.1% | 39.4% | 48.2% | 89% | 37.9% |
| CCOC(=O)C1=C(CSC(=S)N(C2CCCCC2)C2CCCCC2)N(C)C(=O)NC1c1ccccc1 (stereo unspecified) | 29.9% | 35.8% | 49.2% | 92% | 45% | 71.4% | 56.3% | 56.1% | 80.7% | 64% | 50.2% | 66.3% | 58.1% | 37.2% | 46.4% | 26.2% | 71.9% | 55.7% |
| CC(C)C(C(=O)CCN(C)C)c1ccc(Cl)cc1 (stereo unspecified) | 84% | 67.5% | 93.3% | 115% | 109% | 85.2% | 105% | 108% | 101% | 106% | 82.9% | 90.5% | 107% | 108% | 87.4% | 79.9% | 104% | 104% |
| Cc1ccc(S(=O)(=O)NCCCNc2nccc(-c3c(-c4ccccc4)nc4sccn34)n2)cc1 | 33.9% | 25.6% | 37.9% | 117% | 48.4% | 57.9% | 35.7% | 38% | 74.9% | 49% | 39.9% | 38.9% | 34% | 58.1% | 42.8% | 15.2% | 93.9% | 18.6% |
| CC/C=C\C/C=C\C[C@H]1C/C=C2/C(=O)C=C[C@H]2C/C=C\CCC(=O)O1 | 4.9% (active) | 4.52% (active) | 0.0569% (active) | 25.4% | 42.6% | 31.3% | 3.81% (active) | -12.1% (active) | 40.2% | 17.9% | 12.9% | -7.41% (active) | 3.37% (active) | -4.82% (active) | 20% | -63.4% (active) | -59.2% (active) | -34.5% (active) |
| O=[N+]([O-])c1cccc(-c2cc(-c3cc(Br)ccc3O)[nH]n2)c1 | 19.7% | -2.85% (active) | 33.9% | 55.4% | 16.3% | 30.6% | 13.7% | 2.12% (active) | 46.6% | 19.2% | 21.1% | 24.1% | 13.5% | 28.1% | 6.17% (active) | 13.5% | 43.7% | 12.5% |
| O=C(CSc1nc(-c2ccc(Cl)cc2)cn1-c1ccc(Cl)cc1)c1ccc(Br)cc1 | 92.7% | 86.1% | 48% | 84.1% | 9.78% (active) | 79% | 59.9% | 84.9% | 63.2% | 70.6% | 69.6% | 94.1% | 91.5% | 89.3% | 83.9% | 43.9% | 89.6% | 88.5% |
| O=C1c2ccccc2C(=O)c2c(N=Nc3sc(=O)[nH]c3S)cccc21 | 85% | 90.2% | 94.9% | 129% | 95.3% | 117% | 94.1% | 89.1% | 90.3% | 98.8% | 82.4% | 109% | 100% | 90% | 72% | 95.7% | 102% | 90.3% |
| COc1ccc(-c2nnc(COc3ccc(NS(=O)(=O)c4ccc(OC)cc4)cc3F)o2)cc1 | 50.6% | 43.4% | 82.5% | 94.2% | 57.3% | 83.9% | 84.5% | 76.7% | 88.2% | 55.3% | 31.6% | 84.7% | 81.4% | 94.3% | 69.5% | 67.2% | 93.1% | 73.4% |
| Cc1ccc(S(=O)(=O)OCC(=O)Nc2ccc(C(=O)O)c(O)c2)cc1 | 45.7% | 92% | 97.7% | 102% | 86.9% | 127% | -17.7% (active) | 118% | 118% | 88% | 106% | 89.2% | 114% | 105% | 105% | 96.2% | 87.6% | 110% |
| CCOC(=O)/C=C\C(=O)NC(N)=O | 97.3% | 98.5% | 104% | 113% | 120% | 95.9% | 104% | 110% | 102% | 106% | 89.1% | 100% | 106% | 107% | 96.3% | 86.4% | 95.2% | 106% |
| COc1cccc(-c2nc3sccn3c2-c2ccnc(NCCCNS(=O)(=O)c3ccc(F)cc3)n2)c1 | 28.9% | 17.4% | 17.3% | 116% | 25.2% | 72.7% | 34.6% | 37.4% | 57.3% | 15.5% | -8.19% (active) | 29.6% | 25.2% | 58.4% | 39.9% | 19.9% | 82.4% | 22.1% |
| Cc1cc(Nc2nc(-c3ccc(F)cc3)nc3ccccc23)n[nH]1 | 20.4% | 94.8% | 95% | 70.3% | 41% | 21% | 11.3% | 61.5% | 25.1% | 71% | 29.3% | 72.9% | 31.2% | 48.8% | 23.8% | 28.5% | 67.3% | 14.8% |
| COc1cc(OC)c(C(=O)/C=C/c2cccc(C(F)(F)F)c2)c(OC)c1 | 6.07% (active) | 1.61% (active) | 14.1% | 42.4% | 31.4% | 42.1% | 11.8% | 17.5% | 15.4% | 17.1% | 16.4% | -2.51% (active) | 16.2% | 0.796% (active) | 17% | 2.79% (active) | 29.1% | 11% |
| O=S(=O)(NCCNc1cc(-c2cn(-c3ccccc3)nc2-c2ccccc2)ccn1)c1ccc(F)cc1 | 79.3% | 72.5% | 83% | 106% | 85.6% | 92.1% | 98% | 94.7% | 87.3% | 81.3% | 50.5% | 94.8% | 83.9% | 95.4% | 86.3% | 79.4% | 102% | 87.3% |
| O=C(Cc1c(F)cccc1Cl)Nc1ccc(S(=O)(=O)Nc2ncccn2)cc1 | 52% | 70.4% | 113% | 103% | 101% | 102% | -23.2% (active) | 109% | 111% | 108% | 102% | 90.8% | 101% | 102% | 96.2% | 102% | 97.3% | 111% |
| O=C(OCCCCOC(=O)n1cnc2ccccc21)n1cnc2ccccc21 | 84.6% | 102% | 99.7% | 103% | 105% | 98.9% | 102% | 108% | 90.2% | 105% | 92.2% | 104% | 103% | 106% | 96.7% | 102% | 111% | 104% |
